Experimental data as given in PubChem BioAssay (NCI).
“And” between values parts separate entries of the source, which are not always exact repeats. Equal values may be shown once. The panel holds about 79,000 compounds, 15% with a hit somewhere; the sample as a whole holds those more often. The source holds several records for some structures; these can differ, active in one and inactive in another. The source made the active and inactive calls. Rule as the data show it: active = growth inhibition above about 70%; inactive = the rest.

How the values were obtained:
[1] = NCI Yeast Anticancer Drug Screen. Data for the rad52 strain (AID 147);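 also: 0% = growth of vehicle-treated control cultures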; settings: S. cerevisiae rad52 mutant growth inhibition, stronger effect = higher value
Procedure, shortened: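 Vehicle-treated cultures served as the reference for growth inhibition of compound-exposed yeast bearing a DNA repair mutation.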

[2] = NCI Yeast Anticancer Drug Screen. Data for the wt1 strain (AID 149);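 also: 0% = growth of vehicle-treated wt1 cultures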; settings: S. cerevisiae wt1 strain (SPY 50644) growth inhibition, stronger effect = higher value
Procedure, shortened: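 Yeast wt1 strain exposed to compounds; growth inhibition measured relative to vehicle-treated controls.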

[3] = NCI Yeast Anticancer Drug Screen. Data for the rad50EPP+ strain (AID 151);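 also: 0% = growth of vehicle-treated control cultures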; settings: S. cerevisiae rad50 mutant strain, stronger effect = higher value
Procedure, shortened: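 In this screen, rad50EPP+ yeast were exposed to compounds. Growth inhibition was scored against vehicle-treated controls.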

[4] = NCI Yeast Anticancer Drug Screen. Data for the mgt1 strain (AID 153); settings: S. cerevisiae mgt1 mutant growth inhibition, stronger effect = higher value
Procedure, shortened: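 mgt1 strain exposed; growth vs vehicle control recorded as inhibition.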

[5] = NCI Yeast Anticancer Drug Screen. Data for the rad50 strain (AID 155);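 also: 0% = growth of vehicle-only cultures of the same strain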; settings: S. cerevisiae rad50 strain growth inhibition, stronger effect = higher value
Procedure, shortened: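 Yeast carrying a defined DNA repair defect were exposed to test compounds, and growth was compared with vehicle-treated controls to give percent inhibition.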

[6] = NCI Yeast Anticancer Drug Screen. Data for the mec2-1 strain (AID 157); settings: S. cerevisiae mec2-1 strain, stronger effect = higher value
Procedure, shortened: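 Vehicle-treated cultures served as reference for growth inhibition of compound-exposed mec2-1 yeast.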

[7] = NCI Yeast Anticancer Drug Screen. Data for the rad14 strain (AID 159);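 also: 0% = growth of vehicle-treated control cultures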; settings: S. cerevisiae rad14 strain growth inhibition, stronger effect = higher value
Procedure, shortened: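 Yeast cells carrying a defined DNA-repair defect were exposed to compounds, and growth inhibition was calculated relative to vehicle-treated control cultures.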

[8] = NCI Yeast Anticancer Drug Screen. Data for the sgs1 mgt1 strain (AID 161);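 also: 0% = growth of cultures given vehicle only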; settings: S. cerevisiae sgs1 mgt1 strain, stronger effect = higher value
Procedure, shortened: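 Inhibition of yeast growth, normalised to vehicle-treated controls, is reported for a strain bearing genetic alterations in DNA damage repair.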

[9] = NCI Yeast Anticancer Drug Screen. Data for the CLN2oe strain (AID 163);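 also: 0% = growth of vehicle-only control cultures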; settings: S. cerevisiae CLN2oe strain, stronger effect = higher value
Procedure, shortened: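 Inhibition relative to vehicle-treated yeast is reported. Cells: strain with genetic alteration in cell-cycle control, grown with compound.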

[10] = NCI Yeast Anticancer Drug Screen. Data for the cln2 rad14 strain (AID 165);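 also: 0% = growth equal to vehicle treated cultures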; settings: S. cerevisiae cln2 rad14 strain, stronger effect = higher value
Procedure, shortened: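 Each compound was tested on cln2 rad14 yeast. Inhibition of growth was calculated against vehicle-exposed controls.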

[11] = NCI Yeast Anticancer Drug Screen. Data for the bub3 strain (AID 167); settings: S. cerevisiae bub3 mutant strain, stronger effect = higher value
Procedure, shortened: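 Compounds were applied to a genetically altered yeast strain carrying a cell-cycle control defect. Growth inhibition was scored against vehicle-treated controls.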

[12] = NCI Yeast Anticancer Drug Screen. Data for the wt2 strain (AID 169);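 also: 0% = growth of vehicle-treated yeast cultures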; settings: S. cerevisiae wt2 strain growth inhibition, stronger effect = higher value
Procedure, shortened: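 Inhibition of yeast growth was determined after compound treatment, normalised to controls receiving only vehicle.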

[13] = NCI Yeast Anticancer Drug Screen. Data for the mlh1 strain (AID 171);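 also: 0% = growth of vehicle-treated control cultures of the same strain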; settings: S. cerevisiae mlh1 strain growth inhibition, stronger effect = higher value
Procedure, shortened: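 Vehicle-normalised growth inhibition of a repair- or checkpoint-altered yeast strain following compound treatment.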

[14] = NCI Yeast Anticancer Drug Screen. Data for the sgs1 strain (AID 173);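 also: 0% = growth of vehicle-only control cultures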; settings: S. cerevisiae sgs1 mutant, stronger effect = higher value
Procedure, shortened: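 Screen format: yeast with repair or checkpoint alterations, compound exposure, growth read relative to vehicle.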

[15] = NCI Yeast Anticancer Drug Screen. Data for the mlh1 rad18 strain (AID 175); settings: S. cerevisiae mlh1 rad18 strain growth inhibition, stronger effect = higher value
Procedure, shortened: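 Vehicle-treated cultures served as the reference for growth inhibition in a yeast strain carrying DNA damage repair alterations exposed to each compound.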

[16] = NCI Yeast Anticancer Drug Screen. Data for the rad18 strain (AID 177); settings: S. cerevisiae rad18 mutant growth inhibition, stronger effect = higher value
Procedure, shortened: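 Test articles were incubated with altered yeast defective in DNA damage repair. Results are given as inhibition of growth versus vehicle.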

[17] = at 5.0 µM (retest, dose inferred, filed as 0.5)
[18] = at 50.0 µM (retest, dose inferred, filed as 5.0)

Q: What does the source list for `O=C(NNc1ccccc1)C(O)C(O)C(O)C(O)C(O)CO` (stereo not drawn)?
A: growth inhibition ([1]; at 1.2 µM): 3% (inactive); growth inhibition ([1]; at 3.7 µM): 11% (inactive); growth inhibition ([1]; at 11.0 µM): 29% (inactive); growth inhibition ([1]; at 33.0 µM): 53% (inactive); growth inhibition ([1]; at 100.0 µM): 93% (active); growth inhibition ([2]; at 1.2 µM): 4% (inactive); growth inhibition ([2]; at 3.7 µM): 12% (inactive); growth inhibition ([2]; at 11.0 µM): 31% (inactive); growth inhibition ([2]; at 33.0 µM): 52% (inactive); growth inhibition ([2]; at 100.0 µM): 70% (active); growth inhibition ([3]; at 1.2 µM): 9% (inactive); growth inhibition ([3]; at 3.7 µM): 29% (inactive); growth inhibition ([3]; at 11.0 µM): 43% (inactive); growth inhibition ([3]; at 33.0 µM): 64% (inactive); growth inhibition ([3]; at 100.0 µM): 86% (active); growth inhibition ([4]; at 1.2 µM): 6% (inactive); growth inhibition ([4]; at 3.7 µM): 12% (inactive); growth inhibition ([4]; at 11.0 µM): 23% (inactive); growth inhibition ([4]; at 33.0 µM): 50% (inactive); growth inhibition ([4]; at 100.0 µM): 88% (active); growth inhibition ([5]; at 1.2 µM): 5% (inactive); growth inhibition ([5]; at 3.7 µM): 7% (inactive); growth inhibition [5, 17]: 24% (inactive) and 10% (inactive); growth inhibition ([5]; at 11.0 µM): 21% (inactive); growth inhibition ([5]; at 33.0 µM): 40% (inactive); growth inhibition [5, 18]: 48% (inactive) and 56% (inactive) and 87% (active); growth inhibition ([5]; at 50.0 µM): 91.7% (active) and 24.9% (inactive) and 57.1% (inactive); growth inhibition ([5]; at 100.0 µM): 84% (active); growth inhibition ([6]; at 1.2 µM): -2% (inactive); growth inhibition ([6]; at 3.7 µM): 2% (inactive); growth inhibition [6, 17]: -5% (inactive) and 6% (inactive) and 1% (inactive); growth inhibition ([6]; at 11.0 µM): 31% (inactive); growth inhibition ([6]; at 33.0 µM): 52% (inactive); growth inhibition [6, 18]: 39% (inactive) and 48% (inactive) and 87% (active); growth inhibition ([6]; at 50.0 µM): 51.7% (inactive) and 26.8% (inactive) and 80.2% (active); growth inhibition ([6]; at 100.0 µM): 82% (active); growth inhibition ([7]; at 1.2 µM): 0% (inactive); growth inhibition ([7]; at 3.7 µM): -1% (inactive); growth inhibition ([7]; at 11.0 µM): 8% (inactive); growth inhibition ([7]; at 33.0 µM): 20% (inactive); growth inhibition ([7]; at 100.0 µM): 59% (inactive); growth inhibition [8, 17]: -10% (inactive) and 9% (inactive) and 13% (inactive); growth inhibition [8, 18]: 35% (inactive) and 52% (inactive) and 71% (active); growth inhibition ([8]; at 50.0 µM): 78.5% (active) and 54.9% (inactive) and 60.7% (inactive); growth inhibition ([9]; at 1.2 µM): -2% (inactive); growth inhibition ([9]; at 3.7 µM): 3% (inactive); growth inhibition ([9]; at 11.0 µM): 22% (inactive); growth inhibition ([9]; at 33.0 µM): 52% (inactive); growth inhibition ([9]; at 100.0 µM): 76% (active); growth inhibition [10, 17]: 4% (inactive) and 3% (inactive); growth inhibition [10, 18]: 54% (inactive) and 48% (inactive) and 81% (active); growth inhibition ([10]; at 50.0 µM): 54.4% (inactive) and 55.3% (inactive) and 78.8% (active); growth inhibition ([11]; at 1.2 µM): -3% (inactive); growth inhibition ([11]; at 3.7 µM): 0% (inactive); growth inhibition [11, 17]: -1% (inactive) and 10% (inactive) and 14% (inactive); growth inhibition ([11]; at 11.0 µM): 33% (inactive); growth inhibition ([11]; at 33.0 µM): 75% (active); growth inhibition [11, 18]: 38% (inactive) and 79% (active) and 90% (active); growth inhibition ([11]; at 50.0 µM): 96.8% (active) and 45.6% (inactive) and 87.4% (active); growth inhibition ([11]; at 100.0 µM): 92% (active); growth inhibition ([12]; at 1.2 µM): 2% (inactive); growth inhibition ([12]; at 3.7 µM): 12% (inactive); growth inhibition ([12]; at 11.0 µM): 28% (inactive); growth inhibition ([12]; at 33.0 µM): 39% (inactive); growth inhibition ([12]; at 100.0 µM): 80% (active); growth inhibition ([13]; at 1.2 µM): 4% (inactive); growth inhibition ([13]; at 3.7 µM): 2% (inactive); growth inhibition ([13]; at 11.0 µM): 22% (inactive); growth inhibition ([13]; at 33.0 µM): 44% (inactive); growth inhibition ([13]; at 100.0 µM): 91% (active); growth inhibition ([14]; at 1.2 µM): 2% (inactive); growth inhibition ([14]; at 3.7 µM): 10% (inactive); growth inhibition ([14]; at 11.0 µM): 37% (inactive); growth inhibition ([14]; at 33.0 µM): 67% (inactive); growth inhibition ([14]; at 100.0 µM): 94% (active); growth inhibition [15, 17]: 23% (inactive) and 28% (inactive) and 26% (inactive); growth inhibition [15, 18]: 85% (active) and 87% (active) and 93% (active); growth inhibition ([15]; at 50.0 µM): 86.9% (active) and 85.9% (active) and 95.2% (active); growth inhibition ([16]; at 1.2 µM): 5% (inactive); growth inhibition ([16]; at 3.7 µM): 13% (inactive); growth inhibition ([16]; at 11.0 µM): 39% (inactive); growth inhibition ([16]; at 33.0 µM): 67% (inactive); growth inhibition ([16]; at 100.0 µM): 92% (active)
